Key:
[1] = target: T1, Tyrosine-protein kinase Tec (Homo sapiens) (UniProt P42680); details: at 10 µM
T1 sequence (whole entry): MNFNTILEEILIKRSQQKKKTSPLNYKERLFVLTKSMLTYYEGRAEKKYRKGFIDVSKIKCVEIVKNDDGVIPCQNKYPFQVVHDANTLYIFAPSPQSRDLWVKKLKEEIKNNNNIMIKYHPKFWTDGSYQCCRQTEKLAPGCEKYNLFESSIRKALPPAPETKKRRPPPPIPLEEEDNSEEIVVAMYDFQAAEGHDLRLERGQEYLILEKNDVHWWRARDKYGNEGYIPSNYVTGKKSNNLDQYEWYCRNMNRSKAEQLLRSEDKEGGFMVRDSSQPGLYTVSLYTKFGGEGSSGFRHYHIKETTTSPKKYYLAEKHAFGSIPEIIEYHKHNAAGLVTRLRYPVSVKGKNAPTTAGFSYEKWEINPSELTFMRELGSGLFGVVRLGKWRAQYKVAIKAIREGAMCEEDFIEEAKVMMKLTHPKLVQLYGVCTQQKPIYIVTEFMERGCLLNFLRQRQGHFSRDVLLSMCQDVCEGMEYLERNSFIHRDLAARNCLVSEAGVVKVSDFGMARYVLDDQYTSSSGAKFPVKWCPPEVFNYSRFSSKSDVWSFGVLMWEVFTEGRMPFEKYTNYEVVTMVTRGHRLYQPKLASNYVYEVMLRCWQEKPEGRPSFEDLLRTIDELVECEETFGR

[2] = target: Angiopoietin-1 receptor (Homo sapiens) (UniProt Q02763); details: at 1 µM
[3] = target: Angiopoietin-1 receptor (Homo sapiens) (UniProt Q02763); details: at 10 µM
[4] = target: High affinity nerve growth factor receptor (Homo sapiens) (UniProt P04629); details: at 1 µM
[5] = target: High affinity nerve growth factor receptor (Homo sapiens) (UniProt P04629); details: at 10 µM
[6] = target: BDNF/NT-3 growth factors receptor (Homo sapiens) (UniProt Q16620); details: at 1 µM
[7] = target: BDNF/NT-3 growth factors receptor (Homo sapiens) (UniProt Q16620); details: at 10 µM
[8] = target: T2, Tyrosine-protein kinase TXK (Homo sapiens) (UniProt P42681); details: at 10 µM
T2 sequence (whole entry): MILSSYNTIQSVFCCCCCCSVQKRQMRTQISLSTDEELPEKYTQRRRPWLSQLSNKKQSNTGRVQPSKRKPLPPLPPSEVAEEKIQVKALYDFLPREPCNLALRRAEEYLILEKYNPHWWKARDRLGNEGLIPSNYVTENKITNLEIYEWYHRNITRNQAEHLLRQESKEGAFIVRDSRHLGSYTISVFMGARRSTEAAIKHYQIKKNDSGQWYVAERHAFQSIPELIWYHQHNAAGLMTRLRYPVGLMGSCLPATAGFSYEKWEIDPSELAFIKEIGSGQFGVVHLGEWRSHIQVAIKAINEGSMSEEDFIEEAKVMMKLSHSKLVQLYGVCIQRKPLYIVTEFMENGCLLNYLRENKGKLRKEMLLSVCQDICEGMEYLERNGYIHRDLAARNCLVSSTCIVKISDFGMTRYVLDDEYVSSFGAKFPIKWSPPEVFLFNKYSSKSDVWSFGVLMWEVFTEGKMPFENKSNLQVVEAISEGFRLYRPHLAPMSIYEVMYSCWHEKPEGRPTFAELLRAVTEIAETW

[9] = target: T3, Serine/threonine-protein kinase ULK2 (Homo sapiens) (UniProt Q8IYT8); details: at 1 µM
T3 sequence (whole entry): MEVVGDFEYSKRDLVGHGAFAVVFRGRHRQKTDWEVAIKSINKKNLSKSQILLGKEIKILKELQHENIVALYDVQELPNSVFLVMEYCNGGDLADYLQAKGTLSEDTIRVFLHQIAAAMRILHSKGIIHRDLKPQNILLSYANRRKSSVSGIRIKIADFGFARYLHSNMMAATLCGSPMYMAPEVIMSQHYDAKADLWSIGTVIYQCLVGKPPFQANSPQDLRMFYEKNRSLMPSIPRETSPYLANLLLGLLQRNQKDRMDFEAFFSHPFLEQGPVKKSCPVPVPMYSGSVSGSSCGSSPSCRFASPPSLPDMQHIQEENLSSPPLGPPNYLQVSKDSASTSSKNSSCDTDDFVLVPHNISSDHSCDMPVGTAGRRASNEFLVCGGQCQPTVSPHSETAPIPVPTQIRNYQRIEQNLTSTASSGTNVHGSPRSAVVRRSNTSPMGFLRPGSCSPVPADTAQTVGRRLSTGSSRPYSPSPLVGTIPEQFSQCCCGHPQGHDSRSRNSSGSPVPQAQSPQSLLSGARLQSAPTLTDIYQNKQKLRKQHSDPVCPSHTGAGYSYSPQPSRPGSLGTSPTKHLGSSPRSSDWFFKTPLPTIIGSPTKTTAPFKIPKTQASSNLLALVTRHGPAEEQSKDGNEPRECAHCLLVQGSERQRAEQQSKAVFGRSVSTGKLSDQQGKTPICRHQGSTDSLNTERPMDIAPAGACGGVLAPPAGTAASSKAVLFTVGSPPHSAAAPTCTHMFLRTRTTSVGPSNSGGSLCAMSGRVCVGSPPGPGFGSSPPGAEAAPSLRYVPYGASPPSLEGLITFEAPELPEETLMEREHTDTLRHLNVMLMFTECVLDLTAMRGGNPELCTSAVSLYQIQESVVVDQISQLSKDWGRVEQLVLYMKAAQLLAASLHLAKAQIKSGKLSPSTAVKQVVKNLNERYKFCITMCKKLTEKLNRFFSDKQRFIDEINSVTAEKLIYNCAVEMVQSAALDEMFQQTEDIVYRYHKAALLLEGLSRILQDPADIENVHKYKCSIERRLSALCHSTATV

[10] = target: T3, Serine/threonine-protein kinase ULK2 (Homo sapiens); details: at 10 µM
[11] = target: T4, Serine/threonine-protein kinase ULK3 (Homo sapiens) (UniProt Q6PHR2); details: at 1 µM
T4 sequence (whole entry): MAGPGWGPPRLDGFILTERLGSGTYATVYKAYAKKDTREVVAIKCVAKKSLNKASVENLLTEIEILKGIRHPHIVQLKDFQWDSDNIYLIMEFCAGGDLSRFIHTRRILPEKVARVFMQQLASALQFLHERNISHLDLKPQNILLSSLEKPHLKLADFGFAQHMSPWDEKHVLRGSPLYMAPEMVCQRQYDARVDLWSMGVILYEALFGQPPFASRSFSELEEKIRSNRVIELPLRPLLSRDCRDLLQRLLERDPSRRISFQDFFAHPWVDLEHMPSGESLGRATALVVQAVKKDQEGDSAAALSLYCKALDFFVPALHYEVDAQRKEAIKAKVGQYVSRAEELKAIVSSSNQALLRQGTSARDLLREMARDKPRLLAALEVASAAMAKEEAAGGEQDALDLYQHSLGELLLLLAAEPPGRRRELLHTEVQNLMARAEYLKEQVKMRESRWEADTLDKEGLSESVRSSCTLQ

[12] = target: T4, Serine/threonine-protein kinase ULK3 (Homo sapiens); details: at 10 µM
[13] = target: Serine/threonine-protein kinase VRK2 (Homo sapiens) (UniProt Q86Y07); details: at 1 µM
[14] = target: Serine/threonine-protein kinase VRK2 (Homo sapiens) (UniProt Q86Y07); details: at 10 µM
[15] = target: Serine/threonine-protein kinase WNK2 (Homo sapiens) (UniProt Q9Y3S1); details: at 1 µM;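 also: residual WNK2 kinase activity expressed as percent of uninhibited control, assayed in MOPS buffer at pH 7.0 containing EDTA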
[16] = target: T5, Testis-specific serine/threonine-protein kinase 2 (Homo sapiens) (UniProt Q96PF2); details: at 10 µM
T5 sequence (whole entry): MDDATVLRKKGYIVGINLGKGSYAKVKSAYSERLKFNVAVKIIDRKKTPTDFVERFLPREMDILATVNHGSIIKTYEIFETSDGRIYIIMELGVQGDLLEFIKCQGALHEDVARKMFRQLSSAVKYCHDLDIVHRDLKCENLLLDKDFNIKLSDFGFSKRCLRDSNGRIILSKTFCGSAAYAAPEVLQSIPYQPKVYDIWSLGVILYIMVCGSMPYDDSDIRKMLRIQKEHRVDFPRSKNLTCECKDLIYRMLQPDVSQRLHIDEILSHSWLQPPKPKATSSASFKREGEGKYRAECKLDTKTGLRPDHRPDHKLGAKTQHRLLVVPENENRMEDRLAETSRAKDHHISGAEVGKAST

[17] = target: T2, Tyrosine-protein kinase TXK (Homo sapiens); details: at 1 µM
[18] = target: T1, Tyrosine-protein kinase Tec (Homo sapiens); details: at 1 µM
[19] = target: T6, Testis-specific serine/threonine-protein kinase 1 (Homo sapiens) (UniProt Q9BXA7); details: at 1 µM
T6 sequence (whole entry): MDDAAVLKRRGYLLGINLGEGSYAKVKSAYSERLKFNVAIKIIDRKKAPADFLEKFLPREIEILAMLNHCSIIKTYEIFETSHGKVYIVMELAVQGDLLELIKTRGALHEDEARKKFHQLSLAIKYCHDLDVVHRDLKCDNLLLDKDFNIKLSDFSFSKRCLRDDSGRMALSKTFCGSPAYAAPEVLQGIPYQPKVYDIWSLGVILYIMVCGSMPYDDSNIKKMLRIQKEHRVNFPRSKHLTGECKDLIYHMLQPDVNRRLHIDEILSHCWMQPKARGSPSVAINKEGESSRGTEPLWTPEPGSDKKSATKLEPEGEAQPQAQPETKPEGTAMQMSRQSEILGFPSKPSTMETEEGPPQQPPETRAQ

Serine/threonine-protein kinase WNK2 (Homo sapiens), sequence (Q9Y3S1 whole entry): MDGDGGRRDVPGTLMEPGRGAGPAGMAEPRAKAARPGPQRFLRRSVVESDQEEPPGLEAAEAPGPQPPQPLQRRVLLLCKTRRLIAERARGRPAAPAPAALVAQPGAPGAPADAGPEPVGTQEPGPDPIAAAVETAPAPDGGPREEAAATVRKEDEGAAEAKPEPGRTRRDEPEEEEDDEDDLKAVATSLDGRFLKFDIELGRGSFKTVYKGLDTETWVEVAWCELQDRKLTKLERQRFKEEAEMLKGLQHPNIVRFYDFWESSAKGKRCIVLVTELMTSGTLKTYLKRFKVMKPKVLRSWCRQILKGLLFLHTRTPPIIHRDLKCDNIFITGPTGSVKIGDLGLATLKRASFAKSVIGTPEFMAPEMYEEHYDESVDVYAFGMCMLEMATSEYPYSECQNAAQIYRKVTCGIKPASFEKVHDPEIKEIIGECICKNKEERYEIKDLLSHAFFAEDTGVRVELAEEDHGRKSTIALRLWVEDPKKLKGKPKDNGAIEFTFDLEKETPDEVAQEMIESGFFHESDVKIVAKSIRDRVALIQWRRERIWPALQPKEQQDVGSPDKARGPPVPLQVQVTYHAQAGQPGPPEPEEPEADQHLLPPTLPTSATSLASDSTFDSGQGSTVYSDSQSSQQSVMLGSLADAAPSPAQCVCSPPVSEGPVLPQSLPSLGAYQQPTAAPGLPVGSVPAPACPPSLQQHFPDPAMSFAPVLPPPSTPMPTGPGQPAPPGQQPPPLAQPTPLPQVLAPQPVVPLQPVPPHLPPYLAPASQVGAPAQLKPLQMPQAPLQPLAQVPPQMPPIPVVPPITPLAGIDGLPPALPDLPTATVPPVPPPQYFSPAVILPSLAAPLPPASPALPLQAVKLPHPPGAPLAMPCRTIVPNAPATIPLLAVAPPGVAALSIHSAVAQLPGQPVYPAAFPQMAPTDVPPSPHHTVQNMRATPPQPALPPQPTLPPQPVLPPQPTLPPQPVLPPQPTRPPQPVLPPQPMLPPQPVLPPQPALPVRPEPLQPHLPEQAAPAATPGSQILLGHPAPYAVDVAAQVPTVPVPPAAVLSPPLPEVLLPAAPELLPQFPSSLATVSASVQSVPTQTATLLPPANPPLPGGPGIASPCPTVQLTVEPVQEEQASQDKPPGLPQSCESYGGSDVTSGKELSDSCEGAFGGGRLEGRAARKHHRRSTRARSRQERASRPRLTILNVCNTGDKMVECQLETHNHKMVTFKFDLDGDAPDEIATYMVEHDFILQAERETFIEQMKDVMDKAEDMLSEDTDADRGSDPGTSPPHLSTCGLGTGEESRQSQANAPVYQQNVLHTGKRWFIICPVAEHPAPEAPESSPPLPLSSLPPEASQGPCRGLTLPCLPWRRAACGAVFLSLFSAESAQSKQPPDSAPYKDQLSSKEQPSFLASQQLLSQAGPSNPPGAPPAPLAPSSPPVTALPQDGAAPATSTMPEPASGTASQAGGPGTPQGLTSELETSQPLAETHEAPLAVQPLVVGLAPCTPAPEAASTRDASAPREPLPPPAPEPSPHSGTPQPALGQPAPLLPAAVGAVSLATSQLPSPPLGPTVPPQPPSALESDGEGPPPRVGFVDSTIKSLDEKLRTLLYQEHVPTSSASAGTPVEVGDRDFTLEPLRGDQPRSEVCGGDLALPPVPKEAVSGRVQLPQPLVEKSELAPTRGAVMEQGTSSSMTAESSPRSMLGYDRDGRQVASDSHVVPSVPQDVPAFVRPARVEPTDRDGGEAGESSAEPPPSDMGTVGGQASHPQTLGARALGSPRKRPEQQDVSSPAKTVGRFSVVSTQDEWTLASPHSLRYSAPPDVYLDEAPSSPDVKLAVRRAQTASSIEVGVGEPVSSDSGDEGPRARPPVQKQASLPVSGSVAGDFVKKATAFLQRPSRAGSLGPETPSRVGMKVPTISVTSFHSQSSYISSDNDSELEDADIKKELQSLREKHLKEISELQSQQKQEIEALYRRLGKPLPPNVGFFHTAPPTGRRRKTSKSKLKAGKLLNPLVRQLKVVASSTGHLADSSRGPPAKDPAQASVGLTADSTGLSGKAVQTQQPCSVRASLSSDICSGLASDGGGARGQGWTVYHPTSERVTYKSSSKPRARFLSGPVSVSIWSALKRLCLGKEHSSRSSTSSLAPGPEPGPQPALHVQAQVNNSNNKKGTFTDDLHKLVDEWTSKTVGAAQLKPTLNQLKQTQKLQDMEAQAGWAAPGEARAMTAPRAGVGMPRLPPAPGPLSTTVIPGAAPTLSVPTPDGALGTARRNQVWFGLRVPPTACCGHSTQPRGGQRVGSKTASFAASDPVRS
BDNF/NT-3 growth factors receptor (Homo sapiens), sequence (Q16620 32-822 limits assumed): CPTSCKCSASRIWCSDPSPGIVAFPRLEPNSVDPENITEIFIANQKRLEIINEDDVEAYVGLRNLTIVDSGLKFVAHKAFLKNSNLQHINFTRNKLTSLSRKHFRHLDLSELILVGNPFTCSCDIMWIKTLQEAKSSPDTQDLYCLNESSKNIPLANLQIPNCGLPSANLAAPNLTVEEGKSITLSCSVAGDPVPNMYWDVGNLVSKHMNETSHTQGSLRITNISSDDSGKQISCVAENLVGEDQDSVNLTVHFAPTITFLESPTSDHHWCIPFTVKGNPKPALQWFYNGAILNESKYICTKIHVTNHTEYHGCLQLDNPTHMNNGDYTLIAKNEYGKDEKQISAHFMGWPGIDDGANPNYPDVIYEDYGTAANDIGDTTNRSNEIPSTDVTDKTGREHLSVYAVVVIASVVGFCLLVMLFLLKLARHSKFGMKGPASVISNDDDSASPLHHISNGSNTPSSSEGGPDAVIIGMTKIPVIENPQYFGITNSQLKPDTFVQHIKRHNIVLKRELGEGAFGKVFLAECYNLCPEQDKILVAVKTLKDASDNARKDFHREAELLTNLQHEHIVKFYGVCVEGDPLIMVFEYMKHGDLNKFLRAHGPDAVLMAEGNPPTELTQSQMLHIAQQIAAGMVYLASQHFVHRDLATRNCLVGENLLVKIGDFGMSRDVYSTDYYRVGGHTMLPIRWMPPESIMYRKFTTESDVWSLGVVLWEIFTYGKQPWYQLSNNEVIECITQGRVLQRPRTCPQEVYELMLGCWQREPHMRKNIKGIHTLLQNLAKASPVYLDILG
Serine/threonine-protein kinase VRK2 (Homo sapiens), sequence (Q86Y07 whole entry): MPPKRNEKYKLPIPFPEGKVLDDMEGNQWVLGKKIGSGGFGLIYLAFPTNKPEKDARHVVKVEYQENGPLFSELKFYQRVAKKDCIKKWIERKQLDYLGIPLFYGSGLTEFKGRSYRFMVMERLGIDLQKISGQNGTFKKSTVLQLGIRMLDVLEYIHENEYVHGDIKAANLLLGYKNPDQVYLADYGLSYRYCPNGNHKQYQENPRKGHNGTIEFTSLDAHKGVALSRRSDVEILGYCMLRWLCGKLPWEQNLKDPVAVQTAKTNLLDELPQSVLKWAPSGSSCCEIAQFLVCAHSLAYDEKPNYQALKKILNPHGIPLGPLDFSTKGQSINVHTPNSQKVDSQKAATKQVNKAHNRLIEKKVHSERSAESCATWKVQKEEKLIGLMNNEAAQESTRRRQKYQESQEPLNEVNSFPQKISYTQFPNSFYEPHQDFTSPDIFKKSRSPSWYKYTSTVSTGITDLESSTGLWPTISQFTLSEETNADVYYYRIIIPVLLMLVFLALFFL
High affinity nerve growth factor receptor (Homo sapiens), sequence (P04629 33-796 limits assumed): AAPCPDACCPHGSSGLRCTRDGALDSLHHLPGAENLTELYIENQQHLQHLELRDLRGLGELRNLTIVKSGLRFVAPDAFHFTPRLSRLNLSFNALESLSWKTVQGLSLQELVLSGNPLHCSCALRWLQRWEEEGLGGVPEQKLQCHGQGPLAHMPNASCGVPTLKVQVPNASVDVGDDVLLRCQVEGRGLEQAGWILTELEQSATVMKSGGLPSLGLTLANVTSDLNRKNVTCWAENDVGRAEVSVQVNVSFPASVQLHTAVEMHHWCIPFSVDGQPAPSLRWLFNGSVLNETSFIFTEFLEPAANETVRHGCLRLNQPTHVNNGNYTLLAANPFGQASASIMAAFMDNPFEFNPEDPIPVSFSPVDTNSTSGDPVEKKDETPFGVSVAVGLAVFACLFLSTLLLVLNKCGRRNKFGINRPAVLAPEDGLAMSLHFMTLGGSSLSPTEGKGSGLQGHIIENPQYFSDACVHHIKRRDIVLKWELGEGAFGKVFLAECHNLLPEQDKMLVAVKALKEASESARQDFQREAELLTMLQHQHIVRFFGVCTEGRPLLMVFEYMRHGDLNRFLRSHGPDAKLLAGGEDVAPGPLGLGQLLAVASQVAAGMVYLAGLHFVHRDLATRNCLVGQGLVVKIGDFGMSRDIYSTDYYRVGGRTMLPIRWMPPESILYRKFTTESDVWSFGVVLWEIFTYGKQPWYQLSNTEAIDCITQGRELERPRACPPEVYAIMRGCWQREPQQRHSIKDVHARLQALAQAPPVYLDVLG

| Compound | residual activity [1] [%] | residual activity [2] [%] | residual activity [3] [%] | residual activity [4] [%] | residual activity [5] [%] | residual activity [6] [%] | residual activity [7] [%] | residual activity [8] [%] | residual activity [9] [%] | residual activity [10] [%] | residual activity [11] [%] | residual activity [12] [%] | residual activity [13] | residual activity [14] [%] | residual activity [15] | residual activity [16] [%] | residual activity [17] [%] | residual activity [18] [%] | residual activity [19] [%] |
| --- | --- | --- | --- | --- | --- | --- | --- | --- | --- | --- | --- | --- | --- | --- | --- | --- | --- | --- | --- |
| COc1ccc2c(c1)c(C1=C(c3c[nH]c4ccccc34)C(=O)NC1=O)cn2CCCN(C)C | 63 | 99 | 36 | 72 | 35 | 77 | 43 | 73 | 101 | 82 | 100 | 59 | 102% (inactive) | 69 | 107% (inactive) |  |  |  |  |
| O=C(Nc1nc2ccccc2n1CCN1CCOCC1)c1cccc([N+](=O)[O-])c1 |  | 80 | 40 | 20 | 29 | 46 | 15 | 77 |  |  | 103 | 83 |  |  |  | 87 | 104 |  |  |
| O=C1Cc2c([nH]c3ccc([N+](=O)[O-])cc23)-c2ccccc2N1 | 72 |  |  | 72 | 63 |  |  | 39 | 49 | 45 | 75 | 53 |  |  |  |  | 49 | 79 |  |
| Nc1ncnc2[nH]nc(Nc3ccc(F)cc3)c12 | 21 | 104 | 79 | 78 | 40 | 123 |  | 18 | 120 | 95 | 97 | 74 | 97% (inactive) | 81 | 101% (inactive) |  | 66 | 82 | 108 |
| Oc1cccc(-c2nc(N3CCOCC3)c3oc4ncccc4c3n2)c1 |  | 80 | 59 | 93 | 118 |  |  | 92 |  | 81 |  | 92 |  | 89 |  | 74 | 93 |  |  |
| O=S(=O)(c1cccc2cnccc12)N1CCCNCC1 |  |  |  |  |  | 83 |  |  |  |  |  |  |  |  |  |  |  |  |  |
| O=C1NC(=O)C(c2cn(CCCn3ccnc3)c3ccccc23)=C1Nc1ccccc1 |  | 55 | 32 | 1 | 9 | 44 | 18 |  |  |  |  |  |  |  |  |  |  |  |  |
| N#C/C(=C1/Nc2ccccc2S1)c1ccnc(NCCc2cccnc2)n1 | 17 |  |  | 56 | 11 | 76 | 44 |  |  |  |  |  |  |  | 63% (inactive) | 68 |  | 79 |  |
| O=C1Nc2ccccc2/C1=C\c1c(Cl)[nH]c2ccccc12 |  |  | 47 | 85 | 34 | 87 | 57 | 74 |  |  |  |  | 76% (inactive) | 28 |  | 78 | 83 |  | 81 |

— ChEMBL document CHEMBL2218924, “A broad activity screen in support of a chemogenomic map for kinase signalling research and drug discovery” (Biochem J, 2013)
